# Reference: PubChem BioAssay (NCI)
# The panel holds about 83,000 compounds, 20% with a hit somewhere; the sample as a whole holds those more often.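 Growth was measured after 48 h exposure to one concentration of compound in 96-well plates. Values under 10 count as active.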 Activity calls are given as the source filed them.
# Tested on: NCI/ADR-RES ovarian
# Test: NCI-60 one-dose screen, 48 h (100 = growth as untreated, 0 = no growth, -100 = all killed)
# Details: 10 µM unless noted
# Protocol: Growth inhibition of the NCI/ADR-RES human […] tumor cell line is measured as a screen for anti-cancer activity. Cells are grown in 96 well plates and exposed to the test compound for 48 hours. Compounds are tested at a single concentration, which is 10^-5 M for most compounds. The reported endpoint is percent growth (GI% or GIPRCNT), where numbers from 0 - 100% represent growth inhibition, and numbers from -100% - 0 represent cell death. For example, a value of 40 represents 60% growth inhibition. A value of 0 means no net growth occurred over the course of the experiment. A value of -40 indicates 40% of cells at the beginning of the experiment died by the end of the experiment. A value of -100 means all cells are dead at the end of the experiment.
# NCI-60 Human Tumor Cell Lines Screen was performed using the standard one-dose NCI protocol, which is described in more detail at https://dtp.cancer.gov/discovery_development/nci-60/default.htm.
# Compounds with GIPRCNT values below 10 were considered active. Activity score was based on GIPRCNT using the following formula: […]
# Score is 0 for GIPRCNT values of 100 or above, 50 for GIPRCNT values of 0, and 100 for GIPRCNT values of -100.
row,Structure (SMILES),growth
1,NC1(N)C=CC2=C(C=C1)C1(N)C3=C(C=CC(N)(N)C=C3)N2C2(N)C3=C(C=CC(N)(N)C=C3)N1C1=C2C=CC(N)(N)C=C1,82.9% (inactive)
2,COCCNC1=C(Cl)C(=O)c2ccccc2C1=O,95.3% (inactive)
3,C/C(Cc1ccc(Cl)cc1)=C(/c1ccc(Cl)cc1)c1ccc(OCCN2CCCC2)cc1,84.4% (inactive)
4,C=C1CC[C@@H](C(=O)OC)Cc2nc(C)ccc21,98.5% (inactive)
5,COC(=O)[C@]12CC[C@@H](C)[C@H](C)[C@@H]1C1=CC(=O)[C@@H]3[C@@]4(C)C[C@@H](O)[C@H](O)[C@@]5(C)COC(=C45)C[C@@]3(C)[C@]1(C)CC2,20.8% (inactive)
6,COc1ccc(C2CC(=O)c3c(nc4ccc(Cl)cc4c3N)C2)cc1 (stereo not given),105% (inactive)
7,Nc1c2c(nc3ccc(Cl)cc13)CC(c1ccc(O)cc1)CC2=O (stereo not given),25.1% (inactive)
8,COc1ccc(/C=C/C(=O)NCC(C)O)cc1 (stereo not given),106% (inactive)
9,C[Si](C)(C)Cc1ccccc1,105% (inactive)
10,O=C(NO)c1ccc(Cn2c(=O)n(-c3ccccc3)c(=O)c3ccccc32)cc1,101% (inactive)
11,N#CC1c2ccccc2-c2ccccc2N1C(=O)c1ccccc1 (stereo not given),-47.4% (active)
12,CC(C)c1cc(C(=O)O)c(O)c(C(C)C)c1.CC(C)c1cc(C(=O)O)c(O)c(C(C)C)c1.[Mn],118% (inactive)
13,COc1ccc2c(c1)c1nc3cc(C)c(C)cc3nc1n2CCN(C)C,-70.3% (active)
14,COc1cc(/C=C/c2cc(/C=C/c3ccc(O)c(OC)c3)n(-c3ccc(Cl)cc3)c(=O)n2)ccc1O,96.5% (inactive)
15,Clc1ccc2[nH]cc(-c3nc(-c4c[nH]c5ncccc45)cs3)c2c1,38.7% (inactive)
16,Cc1csc(Nc2nc(-c3cccc(Br)c3)nc(C(Cl)(Cl)Cl)n2)n1,60.4% (inactive)
17,COc1ccc2nc(-c3c(-c4ccccc4)nc4ncccn34)[nH]c2c1,108% (inactive)
18,COc1ccc(-c2nc(Nc3ccc(-c4nc5ccccc5[nH]4)cc3)nc(N3CCOCC3)n2)cc1,34.2% (inactive)
19,CC(=O)c1c(C)[nH]c(-c2nc3ccc(N4CCN(C)CC4)cc3[nH]2)c1-c1ccc(N(C)C)cc1,34.2% (inactive)
20,Cc1cc2nc3c4cc([N+](=O)[O-])cc([N+](=O)[O-])c4n(CCN(C)C)c3nc2cc1C,57.8% (inactive)

row,Structure (SMILES),growth
1,CCc1ccc(-c2ccc(Nc3ccccc3)nn2)cc1S(N)(=O)=O,85.6% (inactive)
2,O=C(/C=C/c1cccc(O)c1)c1ccccc1O,86.6% (inactive)
3,COc1cc2nc(Cl)nc(Nc3cccc(C(=O)/C=C/c4ccccc4)c3)c2cc1OC,49.9% (inactive)
4,Cn1cc(-c2nc(-c3cn(C)c4ncccc34)cs2)c2ccccc21,8.77% (active)
5,O=C1/C(=C\C(Cl)=C/c2ccc([N+](=O)[O-])cc2)SC(=S)N1CCc1ccc(O)cc1,9% (active)
6,COc1cnc2c(c1)C(=O)c1c-2n(CCCNC2=NCCS2)c(=O)c2cc([N+](=O)[O-])ccc12,-8.56% (active)
7,CC/C=C\C[C@H]1CC=C2C(=O)C=C[C@@H]2CC=CCCCC(=O)O[C@@H](CCCCC)CC=C2C(=O)C=C[C@@H]2CC=CCCCC(=O)O[C@@H](CCCCC)CC=C2C(=O)C=C[C@@H]2CC=CCCCC(=O)O[C@@H](CCCCC)CC=C2C(=O)C=C[C@@H]2CC=CCCCC(=O)O1,92.6% [7.9 µM] (inactive)
8,O=C(O)c1cccc2c1Cc1cc([N+](=O)[O-])ccc1-2,100% (inactive)
9,CCOC(=O)c1ccc2c(c1)[n+](=O)c(C(=O)C1CCCS1)c(C(F)(F)F)n2[O-] (stereo not given),-70.4% (active)
10,COc1cnc2c(c1)C(=O)c1c-2n(CCCNCCN2CCOCC2)c(=O)c2cc([N+](=O)[O-])ccc12,7.12% (active)
11,O=C(O)c1cccc2c1-c1ccc(Cl)cc1C2,110% (inactive)
12,O=C1CCN2C(=O)Nc3ccccc3C2C1 (stereo not given),107% (inactive)
13,COc1ccc2c(c1)c(-c1nc(-c3c[nH]c4ncccc34)cs1)cn2CCCN1CCCCC1,58.7% (inactive)
14,O=C1NC(=Nc2ccc(S(=O)(=O)Nc3nccs3)cc2)S/C1=C\c1coc2ccccc2c1=O,106% (inactive)
15,Cc1cc2nc3c4cc(Cl)ccc4n(CCN(C)C)c3nc2cc1C,13.6% (inactive)
16,C/C(=N\Nc1ccc2ccccc2n1)c1ccccn1,1.66% (active)
17,NS(=O)(=O)c1ccc(CCNC(=O)/C=C/c2ccc(Cl)cc2)cc1,103% (inactive)
18,Cc1ccc(Sc2sc(-c3ccccc3)nc2[P+](c2ccccc2)(c2ccccc2)c2ccccc2)cc1,-7.72% (active)
19,CC1=CC(=O)N(c2cccc3c(N4C(=O)C=C(C)C4=O)cccc23)C1=O,78.3% (inactive)
20,COc1cc2nc(Cl)nc(Nc3cccc(C(=O)/C=C/c4ccc(Br)cc4)c3)c2cc1OC,92.2% (inactive)
